40 compounds from PubChem BioAssay (NCI) can be followed below.

The panel holds about 83,000 compounds, 20% with a hit somewhere; the sample as a whole holds those more often.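 The endpoint reported here, percent growth, reads 100 for growth as untreated, 0 for no net growth and -100 for all cells dead.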 The source made the active and inactive calls. The calls were made as follows: active = growth percent below 10; inactive = the rest.

This experiment deals with MDA-MB-468 breast. The experiment can be described thus: NCI-60 one-dose screen, 48 h (100 = growth as untreated, 0 = no growth, -100 = all killed). The conditions noted are these: 10 µM unless noted.
With `COc1cnc2c(c1)C(=O)c1c-2n(CCCNCC2CC2)c(=O)c2cc(F)ccc12`, the growth was -38.4% (active). To `C=C[C@@H]1C[C@@H]2Cc3c(C)cc(C)cc3N1O2` belongs 97.9% (inactive). `O=C1/C(=C/c2cccc(F)c2)Cc2ccccc21`: the growth is 107% (inactive). Regarding `S=C(S)OCN1CCOCC1`, the growth is 99.1% (inactive). With `COc1ccccc1-n1cc(C#N)c(N)c1C(=O)c1ccc(C)cc1`, the growth was 46.2% (inactive).

For the compound `Cc1ccc(C2=N[C@H]3CCC[C@@H]3N(c3ccccc3)C(C(Cl)Cl)=N2)cc1`, the growth is 116% (inactive).

Turning to `NCc1cn2cc(Cl)sc2n1`, the growth was 101% (inactive).

Turning to `Cc1ccc(C23CCC(=O)N2CCc2cncn23)cc1` (stereo not given), the growth was 85.2% (inactive).

With `Brc1cnc2[nH]cc(-c3nnc(-c4ccccc4)o3)c2c1`, the growth is 60.3% (inactive). Regarding `CC(C)Cc1ccc(C(C)C(=O)NCc2ccc(Cn3c(=O)sn(-c4ccc(Cl)cc4)c3=O)cc2)cc1` (stereo not given), the growth is 54.4% (inactive). As to `Cc1cc(N2CCCCC2)nc(N2CCN(CC(=O)Nc3ccc4c(ccn4Cc4ccccc4)c3)CC2)n1`, the growth was 37.6% (inactive).

On to `O=C1/C(=C\c2cccn2Cc2ccc(Cl)cc2)c2ccccc2N1c1c(Cl)cccc1Cl`, for which the growth was -27.9% (active). To `CCCCOc1ccc(/C=N/Nc2cc(C)nc3ccc(Br)cc23)cc1` belongs 32.2% (inactive); to `O=C(CN1CCOCC1)Nc1ccc(Cn2nnc3c2C(=O)c2nnn(Cc4ccc(NC(=O)CN5CCOCC5)cc4)c2C3=O)cc1`, -61.7% (active); to `NC1=NC(c2ccccc2OS(=O)(=O)c2ccc(Br)cc2)n2c(nc3ccccc32)N1` (stereo not given), 104% (inactive).

`CNC(=O)c1cc(Oc2ccc(NC(=O)Nc3ccc(Cl)c(C(F)(F)F)c3)c(F)c2)ccn1`: the growth was -49.1% (active). As for `Oc1c(CN2CCC(N3CCOCC3)CC2)cc(Cc2cc(CN3CCC(N4CCOCC4)CC3)c(O)c3ncccc23)c2cccnc12`, the growth is 9.12% (active).

Consider `COc1cc(/C=C\c2cc(OC)c(OC)c(OC)c2)cc(NC(=O)/C=C/c2cc(OC)c(OC)c(OC)c2)c1OC`, for which the growth is 36% (inactive). In the case of `C=C(C)[C@@H]1CC[C@]2(C)[C@H](CC=C3[C@@H]4[C@@H](C)[C@H](C)CC[C@]4(C(N)=O)CC[C@]32C)[C@@]1(C)CCC#N`, the growth was 0.182% [100 µM] (active). Take `CC1=C(C(=O)OC(C)C)C(c2ccc3c(c2)OCO3)NC(=S)N1` (stereo not given): the growth is 115% (inactive). To `Nc1nc(N)c2cc(CNc3ccc(Cl)c(Cl)c3)ccc2n1` belongs -75.3% (active); to `COc1ccc(/C=N/C2=C(C#N)C(c3ccccc3)c3ccc4ccccc4c3O2)cc1` (stereo not given), 17.9% (inactive).

As to `O=c1oc2c(cc1-c1ccccc1)c[n+]([O-])c1ccccc21`, the growth was 104% (inactive). For `Cc1ccc(C(=O)C2C(=O)C3CCC2C3)cc1` (stereo not given), the growth is 100% (inactive). In the case of `COc1cc(C(C)n2cc(-c3ccccc3)nn2)ccc1OC1CCCC1` (stereo not given), the growth was 5.07% (active).

With `Cc1cc(Nc2nc(N3CCN(C)CC3)nc3ccccc23)n[nH]1`, the growth was 90% (inactive).

With `C[C@@H](Nc1cc(F)cc(F)c1)c1cc(C(=O)N(C)C)cc2c(=O)cc(N3CCOCC3)oc12`, the growth was 12.6% (inactive). With `CC(=O)OC1/C=C\CC/C=C\C1` (stereo not given), the growth is 109% (inactive).

Take `CC(=O)c1cccc(O)c1`: the growth was 110% (inactive).

As to `CC(=O)/C(=C/c1ccc([N+](=O)[O-])cc1)C(=O)c1ccccc1`, the growth is 114% (inactive). `COc1ccc(Cn2c(NCCCN(C)C)nc(=O)n(Cc3ccc(F)cc3)c2=O)cc1`: the growth is 85.8% (inactive).

Turning to `CS(=O)(=O)c1ccc(/C(=N/N=C(N)N)c2ccc(Cl)cc2)cc1`, the growth was 68.5% (inactive).

Take `Brc1ccc(Br)nn1`: the growth is -85.5% (active). As to `CN(Cc1cnc2nc(N)nc(N)c2n1)c1ccc(C(=O)NC(CCC(=O)O)C(=O)O)cc1` (stereo not given), the growth is 6.99% (active).

`O=C(Nc1ccc2[nH]ncc2c1)c1csc(Nc2ccccc2)n1`: the growth was 14.4% (inactive).

`COc1ccc(NC(=O)c2sc3nc(C)c(C(O)c4ccc(OC)cc4)cc3c2N)cc1` (stereo not given): the growth was 24.8% (inactive).

As to `CN(C)S(=O)(=O)c1oc(-c2ccccc2)nc1C#N`, the growth was 35% (inactive). As to `O=C(CCl)N(c1ccccc1)c1ccccc1`, the growth is 104% (inactive). To `O=C1Cc2ccccc2C(=O)N1` belongs 45.8% (inactive); to `COc1ccc(C2CC(c3cccc(Nc4ccnc5cc(Cl)ccc45)c3)=NN2c2ccc(Cl)cc2)cc1` (stereo not given), 64% (inactive).
